# Experimental data reported in PubChem BioAssay.
# “And” between values parts separate entries of the source, which are not always exact repeats. Equal entries are not always repeated. The source made the active and inactive calls.
# Tests used:
# [1] = binders of probe aFSTL3 on microarray, primary screen, stem cell growth factor project, biochemical, small-molecule microarray, fluorescence 635/667 (AID 1064); settings: higher = more signal;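 note: measures binding of the biotinylated anti-FSTL3 antibody to printed compounds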
# [2] = binders from COS7 lysate, DM2A8 probe, primary screen, torsin A project, cell lysate, small-molecule microarray, fluorescence 635/667 (AID 1065); settings: higher = more signal, COS7 lysate expressing mutant human TOR1A
# [3] = binders of probe aFGF2 on microarray, primary screen, stem cell growth factor project, biochemical, small-molecule microarray, fluorescence 635/667 (AID 1067); settings: higher = more signal;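 note: measures binding of biotinylated aFGF2 protein to printed compounds on slides; z-score merges feature fluorescence and signal-to-noise across triplicate slides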
# [4] = binders of probe aFGF10 on microarray, primary screen, stem cell growth factor project, biochemical, small-molecule microarray, fluorescence 635/667 (AID 1071); settings: higher = more signal;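 note: score merges 667 nm spot intensity and signal to noise from triplicate slides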
# [5] = molecular target: Neurogenic locus notch homolog protein 2 (Homo sapiens) (UniProt Q04721); experiment: Notch2 binders on small-molecule microarrays, primary screen, biochemical, small-molecule microarray, 635 nm fluorescence, stem cell growth factors (AID 1073); settings: Notch2 binding, higher = more signal
# [6] = molecular target: Pro-neuregulin-1, membrane-bound isoform (Homo sapiens) (UniProt Q02297); experiment: NRG1 binders on small-molecule microarrays, primary screen, psychiatric disease protein project, biochemical, small-molecule microarray, fluorescence 635/667 (AID 1075); settings: NRG1 binding, 635 nm fluorescence, higher = more signal;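 note: score combines 667 nm spot fluorescence with signal to noise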
# [7] = tested on: Neuregulin-1 EGF-like domain; experiment: binders of neuregulin-1 EGF-like domain, primary screen, biochemical, small-molecule microarray, 635 nm fluorescence (AID 1081); settings: small-molecule microarray binding, higher = more signal;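 note: binding of the protein to compounds printed on small-molecule microarray slides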
# [8] = FRG1 promoter luciferase signal modulators, primary screen, FRG1 inhibition for FSHD, cell-based, C2C12 myotubes, firefly/Renilla luciferase, luminescence (AID 1084); settings: higher = more signal, called active from +8 up or from −8 down
# [9] = binders of probe aFST on microarray, primary screen, stem cell growth factor project, biochemical, small-molecule microarray, fluorescence 635/667 (AID 1086); settings: higher = more signal;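 note: score merges 667 nm fluorescence with signal-to-noise of each printed compound spot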
# [10] = binders of probe aHhip on microarray, primary screen, stem cell growth factor project, biochemical, small-molecule microarray, fluorescence 635/667 (AID 1087); settings: higher = more signal;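 note: score merges spot fluorescence at 667nm with spot signal to noise ratio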
# [11] = tested on: PRMT1 (protein arginine N-methyltransferase 1); experiment: PRMT1 binders on small-molecule microarrays, primary screen, biochemical, small-molecule microarray, 635 nm fluorescence (AID 1088); settings: small-molecule microarray binding, higher = more signal;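 note: binding of Prmt1 protein to compounds spotted on small-molecule microarray slides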
# [12] = yeast growth modulation, basal conditions, primary screen, YJM789 clinical isolate, OD600, 24 h (AID 1089);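 note: growth of clinical yeast isolate S. cerevisiae YJM 789 seeded 1000 cells per well; test concentration not given here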; settings: S. cerevisiae YJM789 growth, higher = more signal, called active from +8 up or from −8 down
# [13] = fission yeast growth modulation, primary screen, strain 972, OD600, 24 h, no modulator (AID 1090);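 note: basal condition with compound alone and no growth modifier present; test concentration not given here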; settings: S. pombe 972 growth, higher = more signal, called active from +8 up or from −8 down
# [14] = S. cerevisiae growth modulation with rapamycin, primary screen, strain BY4716, OD600, 96 h (AID 1091); settings: higher = more signal, called active from +8 up or from −8 down; note: test concentration not given here
# [15] = molecular target: Torsin-1A-interacting protein 2 (Homo sapiens) (UniProt Q8NFQ8); experiment: LULL1 binders on small-molecule microarray, primary screen, cell lysate, human LULL1 lysate, 635/667 nm fluorescence (AID 1092); settings: hLULL1 lysate binding, 635 nm fluorescence, higher = more signal;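 note: probe is lysate of COS7 cells overexpressing human LULL1; score merges per-feature 667 nm fluorescence with signal-to-noise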
# [16] = E. coli growth modulation, two-sided OD650, primary screen, E. coli filamentation project, strain DRC41, 24 h (AID 1093); settings: OD650, 24 h, higher = more signal, called active from +8 up or from −8 down;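 note: MC1000 strain lacking acrAB efflux and sulA so SOS filamentation is blocked; test concentration not given here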
# [17] = small-molecule microarray binders of probe aLefty2, primary screen, biochemical, biotinylated probe, 635/667 nm fluorescence (AID 1094); settings: higher = more signal;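 note: score merges spot fluorescence near 667 nm with spot signal-to-noise ratio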
# [18] = tested on: Noggin (protein binding on small-molecule microarray); experiment: Noggin binders on small-molecule microarray, primary screen, biochemical, 635/667 nm fluorescence (AID 1095); settings: 635 nm fluorescence, higher = more signal;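 note: score merges 667 nm feature fluorescence with signal to noise over triplicate slides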
# [19] = molecular target: Neurogenic locus notch homolog protein 3 (Homo sapiens) (UniProt Q9UM47); experiment: NOTCH3 binders on small-molecule microarray, primary screen, biochemical, 635/667 nm fluorescence (AID 1096); settings: NOTCH3 binding, 635 nm fluorescence, higher = more signal
# [20] = small-molecule microarray binders of probe aEGFR, primary screen, biochemical, biotinylated probe, 635/667 nm fluorescence (AID 1097); settings: higher = more signal;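 note: probe is a biotinylated anti-EGFR antibody binding compounds printed on slides; score combines fluorescence near 667 nm and signal to noise of each spot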
# Chain of Neurogenic locus notch homolog protein 2 (Homo sapiens) (Q04721 whole entry, looked up, canonical isoform): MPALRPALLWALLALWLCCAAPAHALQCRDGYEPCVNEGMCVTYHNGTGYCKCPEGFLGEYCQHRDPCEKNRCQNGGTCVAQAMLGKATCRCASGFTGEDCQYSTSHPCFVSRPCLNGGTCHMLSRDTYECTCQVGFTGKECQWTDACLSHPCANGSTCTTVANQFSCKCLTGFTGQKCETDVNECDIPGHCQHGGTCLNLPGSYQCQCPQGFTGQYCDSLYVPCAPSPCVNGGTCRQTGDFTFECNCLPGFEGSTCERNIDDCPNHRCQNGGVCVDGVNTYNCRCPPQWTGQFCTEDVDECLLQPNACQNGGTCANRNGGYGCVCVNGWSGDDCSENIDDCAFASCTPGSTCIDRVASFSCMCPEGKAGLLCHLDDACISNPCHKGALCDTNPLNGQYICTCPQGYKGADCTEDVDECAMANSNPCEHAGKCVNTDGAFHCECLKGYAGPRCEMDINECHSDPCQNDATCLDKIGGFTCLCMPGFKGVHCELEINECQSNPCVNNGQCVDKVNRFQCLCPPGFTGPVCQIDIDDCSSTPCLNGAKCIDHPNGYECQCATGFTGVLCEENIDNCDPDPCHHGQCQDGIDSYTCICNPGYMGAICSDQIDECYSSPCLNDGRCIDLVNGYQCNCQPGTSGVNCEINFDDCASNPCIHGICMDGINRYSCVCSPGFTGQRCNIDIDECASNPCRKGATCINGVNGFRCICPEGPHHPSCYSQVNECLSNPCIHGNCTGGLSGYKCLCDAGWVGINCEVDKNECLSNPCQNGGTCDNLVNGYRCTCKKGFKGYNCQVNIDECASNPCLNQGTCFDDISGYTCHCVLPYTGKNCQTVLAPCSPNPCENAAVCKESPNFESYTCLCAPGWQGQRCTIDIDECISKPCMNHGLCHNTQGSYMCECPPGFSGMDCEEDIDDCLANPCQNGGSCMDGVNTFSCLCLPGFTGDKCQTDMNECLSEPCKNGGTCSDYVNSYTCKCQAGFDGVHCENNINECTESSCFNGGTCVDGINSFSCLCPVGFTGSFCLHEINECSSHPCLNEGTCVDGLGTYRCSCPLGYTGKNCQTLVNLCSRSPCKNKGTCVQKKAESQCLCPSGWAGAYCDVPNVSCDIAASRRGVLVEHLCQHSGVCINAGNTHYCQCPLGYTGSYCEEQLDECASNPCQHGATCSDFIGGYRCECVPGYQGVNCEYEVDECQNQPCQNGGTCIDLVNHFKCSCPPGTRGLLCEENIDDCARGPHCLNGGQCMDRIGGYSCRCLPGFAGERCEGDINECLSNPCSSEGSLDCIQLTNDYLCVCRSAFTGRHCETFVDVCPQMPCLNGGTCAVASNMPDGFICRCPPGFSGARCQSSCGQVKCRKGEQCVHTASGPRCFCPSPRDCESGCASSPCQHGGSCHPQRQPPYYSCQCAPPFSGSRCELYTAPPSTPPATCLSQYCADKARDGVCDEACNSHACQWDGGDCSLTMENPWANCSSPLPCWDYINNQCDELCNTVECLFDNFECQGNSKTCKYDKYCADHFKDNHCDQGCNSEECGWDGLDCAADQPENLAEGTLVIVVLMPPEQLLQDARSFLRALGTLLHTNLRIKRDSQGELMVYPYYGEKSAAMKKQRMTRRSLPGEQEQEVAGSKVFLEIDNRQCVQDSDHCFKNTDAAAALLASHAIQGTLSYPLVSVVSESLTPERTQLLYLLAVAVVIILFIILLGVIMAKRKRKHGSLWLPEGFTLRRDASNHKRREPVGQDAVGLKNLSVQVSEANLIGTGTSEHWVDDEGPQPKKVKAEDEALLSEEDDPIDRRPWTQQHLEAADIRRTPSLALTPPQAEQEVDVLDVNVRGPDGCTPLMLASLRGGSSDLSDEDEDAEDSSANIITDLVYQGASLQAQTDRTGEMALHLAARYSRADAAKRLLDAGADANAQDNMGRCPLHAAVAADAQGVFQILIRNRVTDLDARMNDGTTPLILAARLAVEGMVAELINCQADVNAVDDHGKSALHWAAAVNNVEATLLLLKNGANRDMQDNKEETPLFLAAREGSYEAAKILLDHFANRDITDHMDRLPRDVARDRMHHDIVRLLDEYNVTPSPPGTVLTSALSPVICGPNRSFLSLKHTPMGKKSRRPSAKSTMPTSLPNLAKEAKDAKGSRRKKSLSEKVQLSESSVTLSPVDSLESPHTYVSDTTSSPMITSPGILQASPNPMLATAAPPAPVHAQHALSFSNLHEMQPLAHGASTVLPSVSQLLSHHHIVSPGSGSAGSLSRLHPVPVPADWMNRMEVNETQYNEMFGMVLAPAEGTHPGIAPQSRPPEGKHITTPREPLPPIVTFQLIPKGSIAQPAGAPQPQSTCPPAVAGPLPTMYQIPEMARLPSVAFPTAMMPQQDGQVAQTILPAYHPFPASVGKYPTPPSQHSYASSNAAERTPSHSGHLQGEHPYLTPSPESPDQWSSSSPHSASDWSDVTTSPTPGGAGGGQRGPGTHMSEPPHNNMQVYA
# Chain of Pro-neuregulin-1, membrane-bound isoform (Homo sapiens) (Q02297 whole entry, looked up, the tested form may be a part, canonical isoform): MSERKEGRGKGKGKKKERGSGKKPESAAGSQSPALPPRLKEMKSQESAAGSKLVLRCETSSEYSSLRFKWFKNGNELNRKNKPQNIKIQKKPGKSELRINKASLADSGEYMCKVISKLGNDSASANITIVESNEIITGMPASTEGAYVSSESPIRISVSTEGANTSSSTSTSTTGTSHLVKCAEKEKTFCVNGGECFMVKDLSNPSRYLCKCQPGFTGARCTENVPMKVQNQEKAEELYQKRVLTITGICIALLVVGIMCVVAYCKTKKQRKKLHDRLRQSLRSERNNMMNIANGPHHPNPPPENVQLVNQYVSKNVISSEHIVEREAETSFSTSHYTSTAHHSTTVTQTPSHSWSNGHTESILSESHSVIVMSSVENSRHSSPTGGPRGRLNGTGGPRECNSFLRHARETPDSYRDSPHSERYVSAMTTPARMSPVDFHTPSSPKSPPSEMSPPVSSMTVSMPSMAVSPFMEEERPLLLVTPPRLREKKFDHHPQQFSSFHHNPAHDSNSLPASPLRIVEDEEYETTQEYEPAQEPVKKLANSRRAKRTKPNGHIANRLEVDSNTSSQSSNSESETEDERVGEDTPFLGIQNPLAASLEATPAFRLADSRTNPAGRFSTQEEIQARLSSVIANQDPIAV
# Chain of Torsin-1A-interacting protein 2 (Homo sapiens) (Q8NFQ8 whole entry, looked up): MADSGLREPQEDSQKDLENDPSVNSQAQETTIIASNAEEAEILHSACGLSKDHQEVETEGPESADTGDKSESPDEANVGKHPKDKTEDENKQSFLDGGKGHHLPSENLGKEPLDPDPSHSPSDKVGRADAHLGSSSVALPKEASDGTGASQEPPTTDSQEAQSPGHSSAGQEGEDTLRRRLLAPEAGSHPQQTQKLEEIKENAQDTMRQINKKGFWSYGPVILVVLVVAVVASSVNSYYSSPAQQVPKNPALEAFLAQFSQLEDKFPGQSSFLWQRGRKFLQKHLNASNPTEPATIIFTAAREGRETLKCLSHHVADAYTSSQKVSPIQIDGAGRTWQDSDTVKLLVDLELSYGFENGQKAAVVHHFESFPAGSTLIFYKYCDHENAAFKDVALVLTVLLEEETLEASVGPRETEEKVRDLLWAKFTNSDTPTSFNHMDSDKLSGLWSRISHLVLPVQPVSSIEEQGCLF
Compound,composite z-score [1],composite z-score [2],composite z-score [3],composite z-score [4],composite z-score [5],composite z-score [6],composite z-score [7],z-score [8],composite z-score [9],composite z-score [10],composite z-score [11],z-score [12],z-score [13],z-score [14],composite z-score [15],z-score [16],composite z-score [17],composite z-score [18],composite z-score [19],composite z-score [20]
C=CCN(Cc1ccccc1)C(=O)C(c1cccs1)N(C(=O)/C=C\C(=O)O)c1ccc(CCO)cc1 (stereo not given),1.05 and 0.697,-1.89 and -1.8,-0.175 and -0.232,-1.05 and -0.73,-1.36 and -1.96,-0.789 and -0.264,1.25 and 1.43,0.0388 (inactive) and -0.725 (inactive),-0.966 and -0.865,-0.369 and 0.205,-0.0611 and -0.636,-0.0499 (inactive) and -0.0798 (inactive),-0.0594 (inactive) and 0.33 (inactive),-0.184 (inactive) and 0.0995 (inactive),3.59 and 1.9,0.478 (inactive) and -0.0137 (inactive),-0.0927 and -0.205,-2.05 and -1.63,-1.46 and -0.922,-0.239 and -0.321
COC(=O)C1=C(C)N(Cc2ccccc2)[C@]23O[C@](C(=O)OC)(C(=O)N2[C@@H]1c1ccccc1)[C@@H](C(=O)OC)[C@H]3C(=O)OC,0.202 and -0.441,-0.295 and -0.1,-0.112 and -0.0712,-0.204 and 0.255,-0.481 and 0.25,0.943 and -0.386,0.393 and 0.208,-0.125 (inactive) and -0.101 (inactive),-0.243 and -0.0583,-0.137 and -0.189,-0.584 and 0.5,0.464 (inactive) and 0.457 (inactive),-0.0252 (inactive) and -0.671 (inactive),0.667 (inactive) and 0.334 (inactive),0.19 and 0.0032,0.305 (inactive) and 0.28 (inactive),-0.277 and -0.259,-0.803 and 0.77,-1.21 and 0.287,-0.173 and -0.115
C=CCN(CCCC)C(=O)C1N(c2c(Cl)cccc2CO)C(=O)C2C(C(=O)O)C3C=CC21O3 (stereo not given),1.38 and 0.489,-0.331 and -0.392,-0.247 and -0.307,-0.842 and -1.3,-1.17 and -1.13,-0.909 and 0.0849,-0.981 and 0.374,0.183 (inactive) and -0.987 (inactive),-0.931 and -0.719,-0.412 and -0.323,-0.502 and 0.174,0.381 (inactive) and 0.588 (inactive),-0.162 (inactive) and -0.186 (inactive),0.258 (inactive) and -0.535 (inactive),-1.27 and 3.03,0.455 (inactive) and 3.02 (inactive),-0.0948 and -0.113,-2.38 and -0.509,-1.73 and -0.0461,-0.308 and -0.0286
CC(C)CCN1CCc2nc(-c3ccccc3)c3c(c2C1)CO[C@@H](C)C3,1.3,0.0532,-0.0996,0.491,0.698,0.334,1.17,-0.174 (inactive),0.57,0.208,0.837,-0.334 (inactive),-0.519 (inactive),0.622 (inactive),1.8,0.825 (inactive),-0.0641,0.444,0.922,-0.0578
Cc1ccc(S(=O)(=O)N[C@H]2COC(=O)[C@@H](Cc3ccccc3)NC(=O)[C@@H](C)COC(=O)CC=C[C@@H]2C)cc1,-0.547 and -0.267,0.811 and 0.656,-0.177 and -0.145,0.0514 and 0.209,-0.311 and 0.0627,-0.355 and -0.215,-0.721 and 0.219,1.23 (inactive) and 1.04 (inactive),-0.169 and -0.0364,-0.429 and -0.0994,-0.0829 and 1.56,-0.248 (inactive) and -0.666 (inactive),0.209 (inactive) and 0.195 (inactive),-0.342 (inactive) and -0.348 (inactive),-0.872 and 0.969,0.205 (inactive) and 0.134 (inactive),-0.212 and -0.0726,0.3 and 0.541,-0.587 and 0.629,-0.0952 and -0.0661
Cc1cc2c(nc1C)CCCN2CC(O)CN1CCCc2nc(-c3ccc(Br)cc3)ccc21 (stereo not given),0.738 and 1.41,0.694 and 0.644,0.115 and 0.363,0.902 and 0.602,1.15 and 1.39,1.56 and 1.11,1.16 and 1.11,4.83 (inactive) and 2.39 (inactive),0.916 and 0.891,0.968 and 2.11,1.55 and 1.54,0.612 (inactive) and 1.25 (inactive),-3.62 (inactive) and -0.716 (inactive),-1.15 (inactive) and -0.578 (inactive),1.25 and 1.75,-0.804 (inactive) and 0.109 (inactive),0.467 and 0.823,1.02 and 0.741,1.1 and 1.11,0.304 and 0.48
C[C@@H]1CC[C@H]2C(=O)NC[C@@H](O)CN2[C@H]1c1ccc(Br)cc1,-0.194 and -0.181,0.332 and 0.0997,-0.116 and -0.134,0.23 and 0.0389,-0.556 and -0.244,0.229 and -0.138,0.693 and 0.72,0.674 (inactive) and -0.078 (inactive),-0.304 and 0.127,-0.3 and -0.134,-0.0838 and -0.473,-0.77 (inactive) and 0.443 (inactive),-0.0565 (inactive) and -0.0682 (inactive),-0.451 (inactive) and 0.389 (inactive),0.759 and -0.129,0.0565 (inactive) and 0.377 (inactive),-0.136 and -0.253,0.561 and -0.0536,-0.0857 and -0.344,-0.171 and -0.0356
O=C1C[C@]2(c3ccc([N+](=O)[O-])cc3)C(=O)N(Cc3ccccc3)c3cc(CO)ccc3[C@H]2N1C1CCCCC1,-0.391 and -0.0715,0.0304 and -0.0759,-0.145 and 0.103,-0.416 and 0.208,0.168 and 0.853,-0.183 and 0.819,1.25 and 1.12,-0.0521 (inactive) and 0.981 (inactive),-0.0791 and -0.129,-0.185 and 1.38,1.33 and 0.39,-0.754 (inactive) and -0.363 (inactive),0.31 (inactive) and -0.838 (inactive),-1.02 (inactive) and 3.78 (inactive),2.21 and 1.14,0.245 (inactive) and 0.545 (inactive),-0.21 and 0.668,0.469 and 0.225,0.219 and 0.161,-0.0828 and 0.805
